Compound activity as filed in PubChem BioAssay.
ALDH1A1 inh: blocks purified human ALDH1A1 activity. Purified ALDH1A1, NADH fluorescence, propionaldehyde substrate. Potency, µM (series often up to 75.3 µM), for inactives: top-dose activity, negative = inhibition, most hits filed as inhibitors. hit rate 7.3% among 220,000;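 also: potency is read from the fitted curve at half-maximal effect; plate controls were no enzyme wells and a reference inhibitor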
HPGD inh: HPGD (human) dehydrogenase inhibition; P15428; purified HPGD, NADH fluorescence kinetic, PGE2 substrate; Potency, µM, inactives show top-dose activity change, negative = inhibition, hits mostly inhibitors; hit rate 4.3% among 150,000; AID 894; also: potency is read from the fitted curve at half-maximal effect
Target sequence (P15428 whole entry, looked up): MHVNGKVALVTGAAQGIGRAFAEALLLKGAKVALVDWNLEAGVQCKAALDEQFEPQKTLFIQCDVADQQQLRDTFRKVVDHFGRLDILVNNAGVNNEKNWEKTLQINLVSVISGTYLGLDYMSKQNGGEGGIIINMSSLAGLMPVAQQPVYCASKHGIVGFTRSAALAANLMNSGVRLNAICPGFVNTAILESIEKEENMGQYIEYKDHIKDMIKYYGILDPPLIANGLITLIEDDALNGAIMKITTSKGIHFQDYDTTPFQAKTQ
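20 nM HPGD preincubated 15 min at room temperature with compound in 50 mM Tris-HCl pH 8, 0.01% Tween 20. Started with 1 mM NAD+ and 30 uM prostaglandin E2; NADH fluorescence (360/450 nm) read 5 times over 30-s intervals, last minus first.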
IMPase Li inh: IMPase inhibition in cells with lithium potentiation; hit rate 0.35% among 210,000; CHO-M1 cells, IP1 TR-FRET (IP-One), carbachol + lithium; AID 1457; Potency, µM (titrated, usually from 59.4 µM), for the others: at the top dose activity, negative = IMPase inhibition, hits mostly inhibitors; active = well fitted inhibition curve with a large enough effect; inconclusive = small, poorly fitted or top-dose-only effect; inactive = no such curve, though single readings can be large or run the other way;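 also: IP1 builds up when IMPase is blocked and the TR-FRET signal falls; potency is read from the fitted curve at half-maximal effect; plate controls were basal vehicle for no effect and high inhibitor control for full effect; nearly all actives have a fitted effect of over 50% in size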
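Steps: plate 2000 CHO-M1 cells per well and culture 16–30 h; add compound and lithium; incubate 30 min, 37C; add d2-IP1 tracer and Eu cryptate anti-IP1 antibody in lysis buffer; read after 10 min at room temperature.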
IMPase inh: cell-permeable inhibitors of inositol monophosphatase (IMPase). AID 901. 120,000 tested, under 10 active. P97697. CHO-M1 cells, IP1 accumulation, HTRF TR-FRET ratio. inhibition (IP1 accumulation), % at 46.1 µM; active = well fitted curve in the direction sought with a large enough effect in the signal ratio, not every such curve was filed as active; inconclusive = small, poorly fitted or top-dose-only effect, or a change in a side signal; inactive = no such curve, though single readings can be large or run the other way; the % refers to the signal ratio;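 also: cells stimulated with carbachol in lithium chloride buffer; plate controls were DMSO basal wells for no effect and reference inhibitor wells for full effect; higher means more IMPase inhibition seen as more IP1 and lower FRET ratio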
Target sequence (P97697 whole entry, looked up): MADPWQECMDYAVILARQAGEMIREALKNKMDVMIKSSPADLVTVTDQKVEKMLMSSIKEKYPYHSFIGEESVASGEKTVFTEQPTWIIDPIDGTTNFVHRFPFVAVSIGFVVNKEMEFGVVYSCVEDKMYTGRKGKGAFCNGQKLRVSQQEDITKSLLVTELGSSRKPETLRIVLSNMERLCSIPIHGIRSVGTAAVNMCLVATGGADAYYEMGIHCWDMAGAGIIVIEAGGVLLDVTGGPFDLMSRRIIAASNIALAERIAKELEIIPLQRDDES
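Carbachol-driven Gq signalling in CHO-M1 cells (2000/well) generates IP1. Compounds that block IMPase raise IP1 and so reduce the FRET signal from Eu-anti-IP1 and d2-IP1 after a 10 min room-temperature lysis.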
PNC assembly inh: inhibitors of perinucleolar compartment assembly; PC3M PTB-GFP, PNC prevalence imaging, 16 h; active compounds read low; activity change (PNC), negative = inhibition, % at 10 µM; hit rate 3.1% among 140,000;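 active = readout at or below -70, meaning at least 70% loss of cells showing the perinucleolar compartment, a nuclear body marking cancer cells; inconclusive = readout between -30 and a set limit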;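 also: plate controls were DMSO wells for no effect and camptothecin positive control wells for full effect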
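Read-out is percentage of cells bearing a perinucleolar compartment, from automated 20x imaging of fixed, Hoechst-stained PC3M PTB-GFP cells. Cells were seeded 4 h, then exposed 16 h to compound (23 nl of library stock) in duplicate plates.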
Active calls of the source: *; ? = inconclusive; nt = not tested or not shown; ! = not confirmed by another sample; [ ] = dose if it differs, or a comment. Most compounds without a hit are left out; they make up all but 11% or so of the library. Unless noted, calls follow the shape of the dose curve; as a rule, active = well fitted inhibition curve with a large enough effect (not every such curve was filed as active); inconclusive = small, poorly fitted or top-dose-only effect, or another doubt; inactive = no such curve, though single readings can be large or run the other way. Unless noted, % is scaled to controls: 0 for no effect and ±100 for the full control effect.

SMILES	ALDH1A1 inh	HPGD inh	IMPase Li inh	IMPase inh	PNC assembly inh
[O-]/[N+](=N\O)c1ccccc1	10µM*	12.6µM*	4.6%	nt	nt
O=c1[nH]sc2cc(F)ccc12	1.41µM*	nt	10.4%	nt	nt
N#CC(=Cc1ccc(O)c(O)c1)C(N)=S	0.794µM*	28.2µM*	42.2%	nt	nt
N#CSCC(=O)N1c2ccccc2CCc2ccccc21	0.794µM*	17.8µM*	10.9%	nt	?
Cc1noc(C(=O)Nc2sc3c(c2C#N)CCC3)c1Cl	12.6µM*	25.1µM*	-4.2%[38.3 µM]	1.1	-20.5
Cc1ccc(NC(=O)OC(C)CNC(=O)Oc2cccc(C)c2)cc1 (configuration not stated)	20µM*	nt	18.8%	nt	nt
O=C(O)CBr	-13.2%	-3.4%	11.4%	nt	nt
C[C@H](NC(=O)[C@@H](N)Cc1ccc(O)cc1)C(=O)N[C@@H](Cc1ccccc1)C(=O)N[C@@H](Cc1ccccc1)C(N)=O	-7.1%	nt	-3.1%	nt	nt
CN(C)C(=O)Nc1cccc(C(F)(F)F)c1	2.7%	-4.1%	0.6%	nt	nt
CCN1C(=O)C(=C2C=C(C)OC(C)=C2)C(=O)N(CC)C1=S	6.1%	nt	-1.3%	nt	nt
CCCC(C)C1(CC)C(=O)NC(=S)NC1=O (configuration not stated)	-1.7%	-4.3%	-1.0%	nt	nt
C=C(CC1(C(C)NP(=O)(c2ccccc2)c2ccccc2)CC1)c1ccccc1 (configuration not stated)	5.2%	-11.6%	13.3%	nt	nt
CCCCCCCCCCCCCCCC[N+](C)(C)C	1.0%	-11.7%	26.8%	nt	nt
CCC(C)c1ccc(N2C(=O)NC(=O)/C(=C/c3cccn3CCOc3ccc(C)cc3)C2=O)cc1 (configuration not stated)	6.6%	-12.4%	3.7%	4.6	1.3
Oc1cccc(Cl)c1	2.2%	-7.0%	3.8%	nt	nt
CC(=NCCN1CCOCC1)c1c(O)n(C2CCCCC2)c(=O)[nH]c1=O	14.1µM*	0.3%	-11.8%[38.3 µM]	2.8	24.4
O=C(OCCCCN1C(=O)c2ccccc2C1=O)c1ccc(Br)o1	?	15.8µM*	21.5%[38.3 µM]	3.0	1.3
ClC1=C(Cl)C(Cl)(Cl)C(Cl)=C1Cl	28.2µM*	-7.7%	13.6%	nt	nt
O=C(O)C(O)(c1ccc(-c2ccccc2)cc1)c1ccc(-c2ccccc2)cc1	-2.1%[13.5 µM]	-13.5%	-2.6%	nt	nt
C[C@]12CC[C@@H](O)C[C@@H]1CC[C@@H]1[C@@H]2CC[C@]2(C)C=CC[C@@H]12	?	nt	-3.5%	nt	nt
CCN(CC)c1ncnc2c1ncn2[C@@H]1O[C@@H](COP(=O)(O)OP(=O)(O)C(Br)(Br)P(=O)(O)O)[C@H](O)[C@H]1O	-6.4%	-17.6%	7.7%	-4.1	nt
N[C@@H](CP(=O)(O)O)C(=O)O	7.9%[13.5 µM]	-2.2%	4.8%	nt	nt
COC(=O)[C@H]1C(=O)[C@H](C(=O)OC)[C@@H]2CC[C@H]1N2C	-0.4%[13.5 µM]	3.3%	5.2%	nt	nt
CN1CCC[C@@H]1c1cccnc1	?	nt	4.7%	3.9	nt
CCCCCCCCCCCC[N+](C)(C)CCOc1ccccc1	14.1µM*	-6.2%	29.4%	nt	nt
SMILES	ALDH1A1 inh	HPGD inh	IMPase Li inh	IMPase inh	PNC assembly inh
COc1cccc(C(C#N)N2CCCCC2)c1O (configuration not stated)	7.5%	2.24µM*	18.3%[38.3 µM]	-4.3	-12.8
c1ccc(CC(NCc2ccco2)c2ccccc2)cc1 (configuration not stated)	-4.6%	nt	14.2%	nt	nt
Cc1ccc(N2C(=O)NC(=O)/C(=C/c3cnn(-c4ccc(C)cc4)c3)C2=O)cc1	2.51µM*	?	9.6%	nt	?
Clc1ccc(CNC2CN3CCC2CC3)cc1 (configuration not stated)	10.0%	0.6%	9.5%	nt	-80.2*
O=C=NC1CCCCC1	28.2µM*!	-4.3%	-19.6%	nt	nt
O=C1NC(=O)C(=Cc2ccc(OCC(=O)N3CCOCC3)cc2)C(=O)N1	5.01µM*	-20.2%	8.4%	nt	-22.7
CCc1ccc(N2NC(=O)/C(=C/C=C/c3ccco3)C2=O)cc1	3.16µM*	-18.5%	14.5%	-11.5	-27.6
[N-]=[N+]=NCC(=O)c1c[nH]c(=O)[nH]c1=O	-5.6%[13.5 µM]	-13.4%	-6.2%	nt	nt
Cc1ccc(N2C(=O)NC(=O)/C(=C/C=C/c3ccco3)C2=O)cc1	?	7.08µM*	15.2%	-6.0	?
